Laboratory results as given in the supplement of paper PMC11417369.
± gives the standard deviation of the averaged measurements. Whole data set: some 25,000 sequences, median “ln(normalized median fluorescence intensity)” near 8.6, cut for the highest 2% near 10. Only a selection was taken, and the highest values are over-represented in it overall.

tested on: PfAP2-EXP AP2 domain (GST-tagged); test: gcPBM binding intensity (ln(normalized median fluorescence intensity)); higher = stronger DNA binding
How it was run: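 Binding intensity values are the highest Masliner-normalised natural-log median intensity among replicate spots of either probe orientation. The binding step lasted 1 h in 1× PBS with 1% milk, 0.2 mg/ml BSA, 0.5% salmon testes DNA and 0.03% Triton X-100, using GST-tagged P. falciparum DNA-binding domains expressed in E. coli on an Agilent 4 × 180k array of primer-extended double-stranded 36-bp intergenic genomic probes plus negative controls. Alexa488 anti-GST antibody and a 488 nm scan detected bound protein.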

Sequence	gcPBM binding intensity (ln)
ATTCATAAAAAGAGGTGTACATTAATATAATATATA [XGTACX_site8283]	8.62 ± 0.35
TACATTGTATACATATGTACACATATATATATATAT [XGTACX_site6174]	10.1 ± 0.4
ATGAATATAATAAAGAAACACACGTATACATAATGA [CACACA_site1355]	8.8 ± 0.54
ATATATATATATATGTGTACATATGTATATATATCT [XGTACX_site2930]	10.1 ± 0.4
TAGTTACCTTAATATTGTACTTTTCTTTCATATATG [XGTACX_site1309]	8.82 ± 0.38
AAATGTATATATGTATGTACATATATATATATATAT [XGTACX_site5778]	10 ± 0.35
ATATAATATATATATTGTACATATATTTATAAGCAT [XGTACX_site3726]	8.38 ± 0.19
TAAGGAAAAAGAAAAAGTACATTATATAATAAATAG [XGTACX_site3282]	8.71 ± 0.46
ATTTATCTATAATATACACACATATAACAGACATAT [CACACA_site6469]	8.52 ± 0.33
TATAAAAAAAAATGTGGTACATATTTCCATTTTCCA [XGTACX_site4571]	8.11 ± 0.23
AAACATAAGGGACACACACACATATATATATATATA [CACACA_site5920]	10.3 ± 0.16
TAAAAAAAAACATATACACACAAAAACGTACACATA [CACACA_site1354]	8.86 ± 0.36
AAAAAAATAATATAAATAATGAAAAGATATAAATAA [GTGCAC_negctrl_site432]	8.54 ± 0.35
AGGATACACAGACACACACACATATATATATATATA [CACACA_site907]	10 ± 0.45
AAACAAAATATGGTTCATGAGCAAAAGTTTATTTTG [XGTACX_negctrl_site531]	8.69 ± 0.47
AAAAAAAAAAAGCACACACACATATGCGTATATATA [CACACA_site954]	8.49 ± 0.57
ATTTTTTTTCTTTTTTTTTTACATTTTTTTCTTTTT [CACACA_negctrl_site1289]	8.51 ± 0.45
CAAGAAAATTGACACACACACATATTTATATTTATA [CACACA_site7766]	8.36 ± 0.48
ATATATATCTTTTGTGTGCACATATATATAATATAT	8.97 ± 0.24
TAATATAATATATAGGTGCAATATTAACAAAAATTT	8.63 ± 0.085
AAACAGAAGACATATACACACATACAAAAAAGTGCA [CACACA_site4699]	8.81 ± 0.33
TATTTAATTACATGAACACACATTATGTATTTTTAA [CACACA_site2962]	8.3 ± 0.3
TATATATATGTATGATGTACATATATGCATATATAT [XGTACX_site3399]	8.54 ± 0.23

Sequence	gcPBM binding intensity (ln)
TTATTATATTAAAATTGTACTTGCTTTCAATATGAT [XGTACX_site5305]	8.23 ± 0.35
AAAAATGGTGTTAACACACACATATATATATATATA [CACACA_site571]	10.2 ± 0.17
GTTATTAAATAATTCACACACATATATATATATATA [CACACA_site2260]	10.3 ± 0.45
AAAAAAAAAAAAAGGTGTACATAAGTAAATTCATAT [XGTACX_site4206]	8.7 ± 0.54
ATTACATGATATATCACACACACATATAGATATATA [CACACA_site7352]	8.65 ± 0.44
AAAATCTAGGTATTTATACACACTAAAATAATATAC [CACACA_site623]	8.52 ± 0.3
TTGTTTCTTAAATTATTTATTTTATATTAAAAAAAA [XGTACX_negctrl_site224]	8.31 ± 0.46
AACATTATAGGACACACACACACATATATATATATA [CACACA_site4721]	10.3 ± 0.13
TATATATATATATGGGGTACAAATGGTCAGTATTAT [XGTACX_site1223]	10.2 ± 0.21
TATTTAAAATATTAAATTTGTAAAGTTCGAGGGAAG [GTGCAC_negctrl_site337]	8.52 ± 0.48
AATACGAAGGATAAGAGTACTAATTAAATAAATGAA [XGTACX_site523]	8.96 ± 0.28
AAAAAAAAAAAATATATATATATATATATATATATA [CACACA_negctrl_site1606]	10.3 ± 0.21
AAAAAAAAAAAAAAGACACACATATATATATATATA [CACACA_site633]	10 ± 0.31
TAAAAATATAGGTATACACACATATAAATATAAATA [CACACA_site7785]	8.54 ± 0.4
AATCATTAAAGCATAATGTTTATGATCAATATGAAA [CACACA_negctrl_site887]	8.27 ± 0.33
TTTCAAAAATGAGTTACACACACACGGATATAAATA [CACACA_site7116]	8.88 ± 0.56
GCATAACCTTTATATTGTACATATACCTTTATTGTT [XGTACX_site6046]	9.16 ± 0.45
CACAGACACGGACACACACACACACCCACATATATA [CACACA_site4355]	8.73 ± 0.41
CCTTTTTTGTTTTATGCACACCATATAACCAAGGCT [CACACA_site7893]	8.98 ± 0.18
ACATATATATAAAGGTGTACACATATATATATATAT [XGTACX_site4779]	10.2 ± 0.71
TTATATACATAAAAATGTACTTTTTATAAAATATAT [XGTACX_site8281]	8.21 ± 0.18
AAATAACAAATTTTTAAAATGTATATATATATATAT [TGCATGCA_negctrl_site219]	10.2 ± 0.74
TAAAATTAATTTCTGTTGCACTTATTATTAATTAAC	8.84 ± 0.4

Sequence	gcPBM binding intensity (ln)
AGAATAAAAAGGAACACACACACACGCATATAAATA [CACACA_site7659]	9.01 ± 0.55
AATGGATGGTCCAAATGTACATATATATATATATAT [XGTACX_site4800]	10.1 ± 0.41
ATATATATATATATATGTACTTATTAAGATTAAAAA [XGTACX_site61]	10.2 ± 0.2
ATATATATATATATATGTACATAATTAATAGCATAT [XGTACX_site1428]	10.2 ± 0.36
AGACGAAAATAATAAAGTACTAAAAAAAAAAAAAAA [XGTACX_site927]	8.14 ± 0.51
ATAAAATGAACCTTTTGTACATATATATATATATAT [XGTACX_site4610]	10.1 ± 0.57
TTTTTATATGTTAAGTGTACGTTTACATTTTATACT [XGTACX_site3485]	8.63 ± 0.36
AATATATAAATATTGTGTACTTATTTTTTTATATGT [XGTACX_site4377]	8.49 ± 0.18
ATTTTGCCTGACCCATGTACATATTATTTTTTGCAT [XGTACX_site2258]	9.41 ± 0.4
TAATCATAAAAAAATACACACATATATAATATATAT [CACACA_site1983]	8.51 ± 0.3
ATATAAATAAAGAAATATATATATATATATATATAT [GTGCAC_negctrl_site668]	10.2 ± 0.88
TAAATAAATAAAAAAACACACATATATATATATATA [CACACA_site4029]	10.2 ± 0.32
ATTTCCTTGAATGTTGCATGCTGTATTTTAATTAAA [TGCATGCA_site280]	9.88 ± 0.43
TAGCTCGTTCGGAGCACACACATATAAATAAATATA [CACACA_site7002]	8.38 ± 0.52
AGAGAAGAAAACAAAACACACACATATATCTTAATA [CACACA_site8699]	8.63 ± 0.71
ATATATATATATATATGTACATATTTTTTATTTTAT [XGTACX_site5761]	10.1 ± 0.5
AAAAATTAGAAACACACACACATATATATATATATT [CACACA_site1042]	8.71 ± 0.22
ATATAGAATGTTTACACACGCAATAAATATATATAT [CACACA_site217]	9.27 ± 0.13
GTATAAAAGTTATATACACACAACAGAATTACATAT [CACACA_site6212]	8.68 ± 0.49
TATAAATTTAAAATGACACACACTAAAATTATTTAA [CACACA_site1239]	8.36 ± 0.42
AAAAAAAAAACACACACATGCACATCATATTATATA [TGCATGCA_site133]	8.72 ± 0.54
TTTATTTTGACAGATTGTACACTTTATACATGTTTT [XGTACX_site2356]	8.8 ± 0.44
TACACAAGCAGACACACACACATATATATATATATA [CACACA_site1270]	10.1 ± 0.53

Sequence	gcPBM binding intensity (ln)
AAAAAGGTTATTGGTACACACATATGTATATATATA [CACACA_site552]	9.3 ± 0.057
TTTTGTTTAAAAAAAAAAAACAAAAAAAAGCAATTA [CACACA_negctrl_site314]	8.32 ± 0.51
TGAACTTACTTGGACATACACACATATATATATATA [CACACA_site2977]	10.2 ± 0.27
TATGTATCAAATAAATGTACATATATATATATATAT [XGTACX_site2189]	10.1 ± 0.49
AATTATGGGGAAAAGACACACATATATATATATATA [CACACA_site2589]	10.3 ± 0.31
AGAGGCCAGCTTTCTCTTCTAAACATGTACAAAAAT [GTGCAC_negctrl_site98]	8.63 ± 0.49
TGTATAATCATATATACACACACATATATATATATA [CACACA_site8674]	10.1 ± 0.24
ATATATATATATATATGTACATATTATTATTTTGAT [XGTACX_site4752]	10.1 ± 0.38
ATATATATATATGTCTGTACATAAAAAATAATAAAT [XGTACX_site3122]	10 ± 0.36
TATTACATTATATAAACATGCAAAACTATATATTAT [TGCATGCA_site601]	8.63 ± 0.45
TTTTGATATATGAATATTAAGTTATATAATATTTTA [TGCATGCA_negctrl_site39]	7.92 ± 0.28
TTAAAGGGAATGTATACACACGTTTCTCTATGTTAT [CACACA_site4793]	8.59 ± 0.31
TCTTTATTATTCGCCACACACATATAAATATAAATA [CACACA_site7441]	8.88 ± 0.38
TATATATATATATATTGTACTGAACGTTTTTTTTTG [XGTACX_site8060]	10.2 ± 0.39
CATATACATTGTATATGTACATATATATATATATAT [XGTACX_site3772]	10.1 ± 0.36
TATTATTTTAATTATTCACACATTATTATAAAAATT [CACACA_site5538]	8.3 ± 0.33
TCCATATGCAAACTGGTGCACAAGTAGCTTTTATAT	8.99 ± 0.3
AAAATGTACTTTTTCTAAAGAGTAATGATGCTTGAT [CACACA_negctrl_site1124]	8.52 ± 0.45
TTTGGGATAAAACAAAGTACTAACAAAATATATAAT [XGTACX_site8240]	8.85 ± 0.47
GGTATACACAAGTATACACACATATAAATATAAATA [CACACA_site7511]	8.5 ± 0.45
